In the library only some 12% were active in any assay of this set; here they are far more common.
G9a block – G9a (human) methyltransferase inhibition; Q96KQ7; G9a H3K9 monomethylation, AlphaScreen, 2 h; Potency, µM (titrated, usually from 102 µM), usual class: inhibitors; 350,000 compounds, 8.8% hits; AID 504332; note: nearly all actives have a fitted effect of over 75% in size
Target sequence (Q96KQ7 913-1193 limits assumed): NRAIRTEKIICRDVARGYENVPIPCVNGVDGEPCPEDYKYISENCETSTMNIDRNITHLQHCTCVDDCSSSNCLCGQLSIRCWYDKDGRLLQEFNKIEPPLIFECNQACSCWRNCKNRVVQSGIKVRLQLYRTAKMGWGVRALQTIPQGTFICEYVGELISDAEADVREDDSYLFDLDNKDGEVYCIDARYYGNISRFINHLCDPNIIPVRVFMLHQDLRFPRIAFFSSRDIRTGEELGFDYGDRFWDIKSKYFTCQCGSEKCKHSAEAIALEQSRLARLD
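G9a (20 nM) preincubated 15 min RT with compounds, then 500 nM biotinylated H3K9 peptide and 20 uM SAM added; 2 h RT reaction. Monomethyl-H3K9 product detected by AlphaScreen with anti-H3K9me1 antibody, streptavidin donor and anti-rabbit IgG acceptor beads.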
Sfp inh – Sfp phosphopantetheinyl transferase inhibition; Biochemical Sfp PPTase activity, qHTS; Potency, µM, hits mostly inhibitors; AID 1490; 310,000 compounds, 3.5% hits;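 note: the enzyme is Sfp with the accession as filed and its product quenches rhodamine fluorescence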
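Compounds were incubated with enzyme (final 15 nM) for 15 min at room temperature before substrate addition started the reaction. Fluorescence at 525 nm excitation, 598 nm emission was recorded immediately and after 30 minutes.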
TDP1 block – blocks human tyrosyl-DNA phosphodiesterase 1; Q9NUW8; recombinant TDP1, AlphaScreen DNA substrate cleavage; Potency, µM (highest dose often 130 µM), most hits filed as inhibitors; 350,000 compounds, 0.28% hits; AID 485290; note: nearly all actives have a fitted effect of over 40% in size
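Here, a 5' biotin and 3' phosphotyrosine-FITC DNA oligonucleotide reports Tdp1 activity: intact substrate bridges AlphaScreen beads, while cleavage leaves a 3' phosphate and drops signal. All incubations at room temperature.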
HP1b chromo inh – inhibitors of HP1-beta chromodomain binding to methylated histone tails; AlphaScreen HP1-beta / biotin-H3K9me3 peptide binding; 390,000 compounds, 0.56% hits; P83916; AID 540317; Potency, µM (highest dose often 114 µM), most hits filed as inhibitors; note: nearly all actives have a fitted effect of over 70% in size
Target sequence (P83916 whole entry, looked up): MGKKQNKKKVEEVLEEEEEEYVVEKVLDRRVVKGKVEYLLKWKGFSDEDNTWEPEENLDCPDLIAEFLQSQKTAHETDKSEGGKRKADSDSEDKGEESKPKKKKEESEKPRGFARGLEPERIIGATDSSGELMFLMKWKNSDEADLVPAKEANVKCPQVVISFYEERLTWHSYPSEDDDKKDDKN
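HP1-beta protein (50 nM final) preincubated 30 min at room temperature with biotinylated H3(1-18)K9me3 peptide (50 nM) in PBS pH 7.4, 0.01% Tween-20, then compound added for 30 min. AlphaScreen streptavidin donor/nickel chelate acceptor beads (10 ug/mL final), 30 min dark, luminescence read.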
BAZ2B block – blocks human BAZ2B; Q9UIF8; AlphaScreen BAZ2B-H3K14Ac peptide displacement; Potency, µM (highest dose often 114 µM), most hits filed as inhibitors; 360,000 compounds, 4.4% hits; AID 504333; note: nearly all actives have a fitted effect of over 60% in size
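Complex of BAZ2B and biotin-H3K14Ac (50 nM apiece) forms over 30 min at RT, then faces library compounds up to 110 uM for another 30 min; AlphaScreen beads added, 20 min dark incubation, luminescence read.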
JMJD2A Tudor inh – inhibitors of human JMJD2A Tudor domain; AlphaScreen JMJD2A-Tudor / H3K4me3 peptide binding; Potency, µM (top dose mostly 114 µM), hits mostly inhibitors; 390,000 compounds, 4.4% hits; note: nearly all actives have a fitted effect of over 50% in size
Each line names hits and unclear results; the compound was inactive in the other large screens. Calls come from the whole dose curve; as a rule, active = well fitted curve in the direction sought with a large enough effect; inconclusive = small, poorly fitted or top-dose-only effect, or another doubt; inactive = no such curve, though single readings can be large; an effect the other way counts as inactive or inconclusive.

O=C(CN1C(=O)NC2(CCCCC2)C1=O)N1CCN(S(=O)(=O)c2ccc(Cl)s2)CC1	G9a block 18µM (no result: Sfp inh)
COc1cc(-c2nnc(SC/C=C/c3ccccc3)n2N)cc(OC)c1OC	none
O=C(/C=C/c1ccco1)Oc1ccc(C(=S)N2CCOCC2)cc1	G9a block inconclusive, JMJD2A Tudor inh 17.8µM
CCOC(=O)CN1C(=O)C(O)=C(C(C)=O)C1c1ccc(F)cc1 (stereo unspecified)	G9a block 35.5µM, BAZ2B block 70.8µM
COCc1ccc(C(=O)OC(C)C(=O)Nc2c(C)n(C)n(-c3ccccc3)c2=O)cc1 (stereo unspecified)	none (no result: Sfp inh)
Cc1nc2ccccn2c1C(=O)N/N=C/c1cc(C)n(-c2ccc(Br)cc2)c1C	BAZ2B block 45µM, JMJD2A Tudor inh inconclusive
CN(C)c1ccc(CN(CC2CCCO2)C(=O)COc2ccc(Cl)cc2)cc1 (stereo unspecified)	G9a block 14µM, HP1b chromo inh inconclusive, BAZ2B block 32µM, JMJD2A Tudor inh 45µM (no result: Sfp inh)
COc1ccc(N2CCN(C(c3ccccc3)c3nnnn3Cc3ccc(F)cc3)CC2)cc1 (stereo unspecified)	G9a block 22µM, JMJD2A Tudor inh inconclusive
CCc1nc(N2CCN(S(C)(=O)=O)CC2)c2c3c(sc2n1)CCCC3	none
CC(=O)Nc1ccc(S(=O)(=O)Nc2cc(C)ccn2)cc1	G9a block 50µM
CC(=O)N1N=C(c2ccco2)CC1c1cc2ccc(C)cc2nc1Cl (stereo unspecified)	none
Fc1ccc(Sc2ccccc2CNC2=NCCN2)cc1	G9a block 6.3µM
O=C(c1cccc([N+](=O)[O-])c1)N1CCCC(C(=O)N2CCN(c3ccccc3)CC2)C1 (stereo unspecified)	none
COc1cc(C(=O)N(Cc2cc3cc(C)ccc3[nH]c2=O)CC2CCCO2)cc(OC)c1OC (stereo unspecified)	none
CCCCn1c(N)c(N(CCOC)C(=O)CN2c3ccccc3CC2C)c(=O)[nH]c1=O (stereo unspecified)	G9a block 20µM
NCCCNc1nc(N)c([N+](=O)[O-])c(NC2CCCCC2)n1	none (no result: TDP1 block)
O=C(CSc1nc2ccccc2c(=O)n1CCCC(=O)N1CCCC1)NCc1ccco1	none
O=C(NC(=S)Nc1cccc2cc(O)ccc12)c1ccco1	G9a block 16µM, BAZ2B block inconclusive
COc1cc(NC(=O)c2cccc(C)c2)ccc1NC(=O)c1cc2ccccc2o1	none (no result: TDP1 block)
CCc1cc(C(=O)NNC(=O)CCN2CCN(c3ccccc3)CC2)sc1C	G9a block 40µM, BAZ2B block inconclusive
Cc1ccc(C)c(N2CCN(C(=O)c3cccn3-c3nnc(N4CCCCC4)s3)CC2)c1	G9a block inconclusive, HP1b chromo inh inconclusive, BAZ2B block inconclusive, JMJD2A Tudor inh inconclusive (no result: Sfp inh)
CCCCn1c(N)c(N(CC(C)C)C(=O)c2ccc([N+](=O)[O-])o2)c(=O)[nH]c1=O	G9a block inconclusive (no result: Sfp inh)
CN(C)c1ccc(N=Nc2ccccc2C(=O)OCC(=O)N(C)c2ccccc2)cc1	G9a block 8.9µM, Sfp inh inconclusive, HP1b chromo inh inconclusive, BAZ2B block 10µM, JMJD2A Tudor inh 13µM
COC(=O)c1cnc(N2CCN(c3ccc(OC)cc3)CC2)c2ccccc12	G9a block 13µM, BAZ2B block 22µM, JMJD2A Tudor inh 25µM (no result: Sfp inh)
CC1=C(C)CS(=O)N(S(=O)(=O)c2ccccc2)C1 (stereo unspecified)	G9a block 8.9µM, Sfp inh 14µM
COc1ccc(/C=N/NC(=O)c2c(C)nc3ccccn23)cc1[N+](=O)[O-]	none
CCOC(=O)C1=C(O)C(=O)N(CCCn2ccnc2)C1c1ccc(OC)cc1 (stereo unspecified)	G9a block 45µM (no result: HP1b chromo inh, JMJD2A Tudor inh)
S=C(Nc1ccccc1Cl)N1CCCCC1	none
Fc1cccc(/C=C2\CCCC3=C2NC(=S)NC3c2cccc(F)c2)c1 (stereo unspecified)	Sfp inh inconclusive, BAZ2B block inconclusive, JMJD2A Tudor inh inconclusive (no result: G9a block)
CCCc1ccc(OC(C)C(=O)Nc2sc3c(c2C(=O)OC)CCCCC3)cc1 (stereo unspecified)	G9a block 7.9µM, HP1b chromo inh inconclusive (no result: Sfp inh)
N#Cc1ccc(/C=C(\C(=O)C(=O)O)c2ccc3ccccc3n2)cc1	BAZ2B block 79µM
O=C(NCc1ccccc1)C12CC3CC(CC(C3)C1)C2	G9a block 31.6µM, BAZ2B block inconclusive
Cc1ccc(N=Cc2c(O)c3ccccc3oc2=O)c(C)c1	none
COC(=O)c1cnc(N2CCN(c3ccccc3F)CC2)c2ccccc12	none (no result: Sfp inh)
O=C(O)CCN1C(=O)/C(=C\c2ccc(-c3nc4ccccc4s3)o2)SC1=S	G9a block inconclusive, Sfp inh 45µM, HP1b chromo inh 18µM, BAZ2B block inconclusive, JMJD2A Tudor inh 4µM
COc1ccc(CCNC(=O)c2nn(-c3ccc(C)cc3)c(=O)c3c2c2ccccc2n3C)cc1OC	none (no result: Sfp inh, BAZ2B block)
Cc1cccc(C)c1NC(=O)Cn1nnnc1N	none
Clc1ccc(-n2nnnc2-c2cnc3ccccc3c2-c2ccccc2)cc1	G9a block 14µM
CCCCCCCCCCCCCCCC[N+](C)(C)CCl	none (no result: G9a block, Sfp inh, TDP1 block, BAZ2B block)
COc1ccccc1NC(=O)Nc1nc(CC(=O)N2CCN(c3ccccc3)CC2)cs1	G9a block inconclusive (no result: Sfp inh)
CCOC(=O)N1CCC(NC(=O)CC2C(=O)NCCN2Cc2ccccc2F)CC1 (stereo unspecified)	none
Brc1cc(Br)cc(CN2CCSCC2)c1	none (no result: G9a block)
Cc1nc(CCNC(=O)c2cc(COc3ccc(F)cc3Cl)on2)sc1C	Sfp inh 39.8µM (no result: G9a block, TDP1 block)
COC(=O)c1ccc(/C=N/Nc2nc(-c3ccccc3)cs2)cc1	G9a block inconclusive
Fc1ccccc1C1c2[nH]c3ccccc3c2CCN1CCCn1cccn1 (stereo unspecified)	G9a block 40µM, JMJD2A Tudor inh inconclusive (no result: TDP1 block)
COn1c(=O)c(=O)n(O)c2ccccc21	BAZ2B block inconclusive, JMJD2A Tudor inh 79.4µM
C=CCn1c(-c2ccc(Cl)cc2)cnc1SC(C)C(N)=O (stereo unspecified)	G9a block 10µM, BAZ2B block inconclusive
COc1cc2c3nnc(-c4ccc(F)cc4)c-3cn(Cc3cccc(F)c3)c2cc1OC	G9a block 44.7µM, Sfp inh 44.7µM, JMJD2A Tudor inh inconclusive (no result: BAZ2B block)
CCC(C)NC(=O)CNC(=O)c1nn(-c2ccc(OC)cc2OC)c(=O)c2ccccc12 (stereo unspecified)	none (no result: TDP1 block)
O=C(CN(Cc1ccccc1)C1=NCCS1)c1ccc(Cl)cc1	G9a block 44.7µM
c1ccc(-c2nc3ccccn3c2-c2ccccc2)cc1	none (no result: G9a block, Sfp inh, TDP1 block, BAZ2B block)
CC(=O)Nc1ccc(OC(=O)c2ccccc2O)cc1	none (no result: HP1b chromo inh, BAZ2B block, JMJD2A Tudor inh)

Screens deposited in PubChem by National Center for Advancing Translational Sciences (NCATS).
